Screens from PubChem.
hcDAF12 agonist – activators of H. contortus DAF-12 nuclear receptor. HEK293 hcDAF-12 lit1-tk-luc reporter, luminescence; 0% DMSO, 100% Δ7-dafachronic acid. activation, % at 6.8 µM. 1.4% of 370,000 active;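 active = activation above the mean of all tested compounds plus 3 SD, cut at about 5.5% in these data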;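 also: 100% = response to 3 µM Δ7-dafachronic acid high control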
DAX1 inh-1 – inhibits human nuclear receptor DAX1; HEK293 Gal4-DAX1 luciferase reporter, luminescence; inhibition, % at 6.75 µM; 0.99% of 340,000 active; AID 504766;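 active = inhibition above the mean over all tested compounds plus 3 SD, cut at about 4.2% in these data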;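 also: 0% = DAX1-transfected cells with DMSO and 100% = empty-vector control cells with DMSO; inhibition shows as a rise in luminescence from relieved DAX1 repression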
ssDAF12 agonist – activates DAF-12 receptor from parasite S. stercoralis; HEK293 ssDAF-12/GRIP1 lit1-tk-luc reporter, luminescence; % of 3 µM dafachronic acid response; 1% of 370,000 active; AID 652126; activation, % at 6.8 µM;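 active = activation above the mean over all tested compounds plus 3 SD, cut at about 0.9% in these data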;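 also: 0% = DMSO-only wells and 100% = 3 µM delta7-dafachronic acid wells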
DAX1 inh-2 – blocks DAX1 repression of SF-1 activated StAR promoter; HEK293T StAR-luciferase reporter, SF-1/DAX-1 repression relief; AID 652010; inhibition, % at 6.8 µM; 1.1% of 370,000 active;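 active = inhibition above the mean over all tested compounds plus 3 SD, cut at about 3.6% in these data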;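 also: 0% = DAX-1 cells with DMSO and 100% = cells lacking DAX-1 with DMSO; higher inhibition means more luminescence from relief of DAX-1 repression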
SMARCA2 act – increases SMARCA2 function in MMTV reporter cells; 1% of 370,000 active; MG213 cells, MMTV-luciferase reporter, dexamethasone, overnight; activation, % at 9.1 µM; AID 652017; in the data active = activation above about 7.8%;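 also: 0% = vehicle wells and 100% = reference activator wells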
hgDAF-12 ag – agonists of H. glycines DAF-12 nuclear receptor | HEK293 GAL4-hgDAF12 UAS-luciferase reporter, agonist luminescence; normalized to butyrate control | 1.8% of 370,000 active | activation, % at 6.8 µM;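 active = activation above a cutoff set at the mean of all screened compounds plus 3 SD, cut at about 10% in these data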;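 also: 0% = DMSO wells and 100% = sodium butyrate wells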
DAX1 inh confirm – confirmation of human DAX1 (NR0B1) inhibitors. shares compounds with DAX1 inh-2. HEK293T StAR-promoter luciferase reporter, SF-1/DAX-1 repression. inhibition, % at 6.8 µM. 87% of 2,400 active. AID 652134;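 active = inhibition above the average of every tested compound plus 3 SD, cut at about 3.8% in these data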;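 also: 0% = DAX-1 cells with DMSO and 100% = no DAX-1 control cells with DMSO; active compounds raise luminescence by relieving repression of the StAR reporter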
SF1 mutant ctr – nonselective inhibitor or artifact in SF-1 mutant DAX1 counter-screen. shares compounds with DAX1 inh-2. HEK293 StAR-luciferase, SF-1 AF2 mutant, luminescence. inhibition, % at 6.8 µM. 78% of 2,400 active;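 active = inhibition above the mean of all tested compounds plus 3 SD, cut at about 3% in these data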;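 also: 0% = DAX-1 transfected cells with DMSO and 100% = cells without DAX-1 with DMSO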
SMARCA2 conf – SMARCA2 activation, confirmation screen; shares compounds with SMARCA2 act; activation, % at 9.1 µM; MG213 cells, MMTV-luciferase with dexamethasone, luminescence, overnight; MG213 cells expressing E1A, Rb sequestered; DMSO wells 0%, reference activator 100%; AID 652260; 30% of 3,500 active;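 active = activation above its plate's cutoff, the mean activation of tested wells plus 3 SD, cut at about 7.9% in these data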
VP16 Luc act – counter-screen for SMARCA2 activators: GAL4-VP16 luciferase reporter activation; shares compounds with SMARCA2 act; AID 686939; activation, % at 9.1 µM; 41% of 3,500 active; HEK293 GAL4-VP16 pG5luc reporter, luciferase luminescence; scaled: DMSO wells 0%, SAHA wells 100%;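 active = activation above the solvent-only control well mean plus 3 SD, averaged across control plates, cut at about 5.2% in these data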
LXR ag – counter-screen for hcDAF-12 agonists: agonists of human LXR-beta; shares compounds with hcDAF12 agonist; HEK293 Gal4-LXR tk-luc reporter, luminescence, 24 h; normalized: DMSO 0%, positive control 100%; activation, % at 6.8 µM; 3,400 tested, under 10 active; AID 743027;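 active = mean percent activation of the reporter above a cutoff set as the average over tested compounds plus their standard deviation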
Target sequence (P55055 whole entry, looked up, the tested form may be a part): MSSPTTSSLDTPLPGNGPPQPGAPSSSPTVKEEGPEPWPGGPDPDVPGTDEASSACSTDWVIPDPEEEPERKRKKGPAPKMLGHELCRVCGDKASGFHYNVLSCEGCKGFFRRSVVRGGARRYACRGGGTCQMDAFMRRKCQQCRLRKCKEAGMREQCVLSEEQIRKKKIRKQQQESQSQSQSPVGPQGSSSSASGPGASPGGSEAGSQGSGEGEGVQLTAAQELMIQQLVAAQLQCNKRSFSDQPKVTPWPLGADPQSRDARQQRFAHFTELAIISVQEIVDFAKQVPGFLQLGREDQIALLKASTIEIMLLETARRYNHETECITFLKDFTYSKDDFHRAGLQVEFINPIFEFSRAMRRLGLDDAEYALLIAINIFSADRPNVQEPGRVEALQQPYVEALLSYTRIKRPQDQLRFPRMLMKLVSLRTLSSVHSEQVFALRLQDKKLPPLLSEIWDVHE
hcDAF12 conf – confirmation of H. contortus DAF-12 agonists. activation, % at 6.8 µM. 61% of 3,400 active. HEK293 hcDAF-12 lit1-tk-luc reporter, luminescence; % of Δ7-dafachronic acid response. shares compounds with hcDAF12 agonist. AID 743032;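 active = mean activation across triplicate tests above the threshold derived from the earlier primary screen, cut at about 5.5% in these data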;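 also: 0% = DMSO only wells and 100% = 3 µM Δ7-dafachronic acid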
hgDAF12 ag – confirmation of H. glycines DAF-12 agonists; 80% of 3,300 active; shares compounds with hgDAF-12 ag; HEK293 GAL4-hgDAF12 luciferase reporter, agonist mode; percent of butyrate response; activation, % at 6.8 µM;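 active = mean activation over triplicate wells above the hit cutoff derived from the earlier primary screen, cut at about 11% in these data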;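 also: 0% = DMSO low control and 100% = 2 mM sodium butyrate high control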
LXRb DAF12 ctr – LXR-beta agonism as DAF-12 counter-screen | activation, % at 6.8 µM | HEK293 Gal4-LXR luciferase reporter, 24 h | AID 743051 | 3,300 tested, under 10 active | shares compounds with hgDAF-12 ag;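 active = mean activation of the triplicate above a set limit carried over from the primary screen, none filed active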
The depositor's hits bear a star; / = not tested or not shown. Shown are actives, neighbours in structure and some others; about 4.8% of the full set was active somewhere.

SMILES	hcDAF12 agonist	DAX1 inh-1	ssDAF12 agonist	DAX1 inh-2	SMARCA2 act	hgDAF-12 ag	DAX1 inh confirm	SF1 mutant ctr	hgDAF12 ag	LXRb DAF12 ctr	others
Cc1ccc2nc(N(CCN3CCOCC3)C(=O)CCS(=O)(=O)c3ccccc3)sc2c1	0	4	0	5.1*	8	14*	6.8*	4.8*	11*	0
C/C(CC(=O)Nc1ccc2c(c1)OCCO2)=N\NC(=O)c1ccccn1	6.2*	1	0	6.4*	9.5*	15*	1	-1	7	0	SMARCA2 conf=2;VP16 Luc act=2
Nc1ccn([C@H]2C[C@H](O)[C@@H](CO)O2)c(=O)n1	0	1	-1	0	-4	4	/	/	/	/
O=C(CSc1ccccc1)Nc1ccc2c(c1)OCCO2	6	3	1.0*	11*	2	15*	14*	7.5*	15*	1
Cc1ccc(C(=O)NCCc2ccc(S(=O)(=O)N3CCCC3)cc2)cc1	0	0	-2	0	-5	6	/	/	/	/
CC(C)C(C)(C#N)NC(=O)CSc1nnc(-c2ccncc2)n1Cc1ccccc1 (stereo unspecified)	0	0	-1	0	4	-1	/	/	/	/
CC(C)c1ccc(/C=C/C(=O)Nc2nncs2)cc1	13*	0	1	5.5*	1	19*	14*	4.8*	18*	1	LXR ag=2;hcDAF12 conf=6.3*
COc1ccc2cc(C[C@@H]3CC[C@@H](CO)O3)ccc2c1	4	2	0	5.0*	1	15*	8.1*	5.4*	12*	1
O=C(CSc1nnc(NC(=O)c2ccc(F)cc2)s1)NCc1ccco1	0	0	0	6.5*	7	14*	9.3*	5.1*	12*	1
CC(C)(C)N1C(=O)[C@H]2[C@@H](c3ccc(Br)cc3)N3C(=O)N(c4ccccc4)C(=O)[C@@]3(C)[C@H]2C1=O	0	-1	-2	0	0	-1	/	/	/	/
O=C(NCc1ccccc1)C(c1ccccc1)n1c(C2CC2)nc2ccccc21 (stereo unspecified)	2	/	1.9*	6.1*	4	20*	11*	5.2*	16*	1
COC(=O)C1C(=O)c2c([nH]c(C(=O)OC3CCCC3C)c2C)CC1C (stereo unspecified)	1	4	1	4.7*	3	18*	5.5*	3.3*	11*	1
CC1=CCC(C(=O)O)C(C(=O)Nc2ccc(-c3nc4ccc(C)cc4s3)cc2)C1 (stereo unspecified)	6.7*	0	1.9*	6.1*	7	13*	2	1	5	0	LXR ag=0;hcDAF12 conf=3
Cc1cccc(Cn2nc(C)c(NC(=O)c3ccc(F)cc3)c2C)c1	0	0	-1	-1	-2	1	/	/	/	/
O=C(Nc1ccc2c(c1)OCO2)C(=O)c1c[nH]c2ccccc12	9.3*	2	1	18*	9.2*	13*	17*	6.5*	19*	1	SMARCA2 conf=4;VP16 Luc act=7.7*
O=C(CNC(=O)c1ccccc1)OCc1nnc(-c2ccccc2)o1	1	0	-1	2	-1	1	/	/	/	/
C/C(=N/NC(=O)c1ccoc1C)c1cccc(NC(=O)C(F)(F)F)c1	3	2	1	6.0*	7	15*	6.3*	2	6	0
Cc1csc(SCc2nnc(-c3ccccc3Br)o2)n1	5	2	1	6.5*	5	16*	14*	8.2*	17*	1
Cc1nc(Nc2ccccc2)sc1-c1ccccc1	9.8*	3	1.1*	6.7*	5	21*	21*	9.8*	21*	1	LXR ag=2;hcDAF12 conf=8.3*
CC1CCCC(C)N1C(=O)CSc1nnc(-c2cccs2)o1 (stereo unspecified)	5	2	0	4.7*	1	18*	11*	8.0*	17*	1
O=C(Nc1ccc(SC(F)F)cc1)C1=COCCO1	4	1	1	4.9*	7	15*	13*	6.8*	14*	1
O=C(Nc1ccc(F)cc1F)Nc1sccc1-c1nc2ccccc2s1	3	0	-1	0	0	7	/	/	/	/
O=C(Cn1c(=O)oc2ccccc21)Nc1cccc(Cl)c1	-1	-1	-1	-1	-4	-1	/	/	/	/
CC(=O)N1c2ccc(S(=O)(=O)NCCc3ccccc3)cc2CC1C (stereo unspecified)	-3	-1	-2	-5	-2	-5	/	/	/	/
CCCCN(C(=O)c1c(CC)noc1C)c1c(N)n(CC(C)C)c(=O)[nH]c1=O	-1	0	-1	0	-2	0	/	/	/	/
COC(=O)[C@]1(C)N[C@H](CN(C)C(=O)c2ccc(C)cc2)[C@@H]2C(=O)N(C)C(=O)[C@@H]21	-1	-1	-1	0	-2	4	/	/	/	/
Cc1occc1C(=O)Nc1cccc(C(=O)NCc2ccccc2)c1	-2	-1	-2	-1	-2	-3	/	/	/	/
CSc1ccc(/C=N/NC(=O)c2sccc2C)cc1	7.1*	1	1.7*	5.8*	0	16*	16*	7.9*	24*	1	LXR ag=2;hcDAF12 conf=6.6*
